Data on twelve compounds can be found in the supplement of paper PMC9023506.

Counter-ions that a name gives are not always drawn.

This experiment relates to Danio rerio larvae (5 dpf). As to the kind of experiment: activity during period 15 (no stimuli), difference vs DMSO (percentage points (treated minus DMSO)); higher = more of the behaviour than the DMSO vehicle control. The note with it: 10 µM; exposure time: 3 h pre-incubation + 3 h imaging. The protocol:
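5-dpf wild-type zebrafish larvae were imaged in 96-well plates. They were treated with 190 Tocris FDA-approved drugs at 10 µM (1 µl/ml DMSO) for 3 h before and 3 h during imaging at 28.5 °C, 48 larvae per drug. Automated image analysis gave % time moving and optomotor responses. Values are drug group mean minus DMSO vehicle mean (n=844), in percentage points, for 10 behaviours.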
As to `CC[C@@H](C(N)=O)N1CCCC1=O` [Levetiracetam], the “activity during period 15” value worked out at 4.21. For `CN1C[C@H](C(=O)N[C@]2(C)O[C@@]3(O)[C@@H]4CCCN4C(=O)[C@H](Cc4ccccc4)N3C2=O)C[C@@H]2c3cccc4[nH]cc(c34)C[C@H]21` [Dihydroergotamine mesylate], the “activity during period 15” value stood at 1.37. Regarding `CC(C)C[C@H]1C(=O)N2CCC[C@H]2[C@]2(O)O[C@](NC(=O)[C@@H]3C=C4c5cccc6[nH]c(Br)c(c56)C[C@H]4N(C)C3)(C(C)C)C(=O)N12` [Bromocriptine mesylate], the “activity during period 15” value was found to be 3.6. The figure for `COc1ccc(C(CN(C)C)C2(O)CCCCC2)cc1` (configuration not stated) [Venlafaxine hydrochloride] is -20.4. The figure for `CCN(C)C(=O)Oc1cccc([C@H](C)N(C)C)c1` [Rivastigmine tartrate] is -7.13.

`C=C1C[C@@H]2[C@H](CC[C@]3(C)C(=O)CC[C@@H]23)[C@@]2(C)C=CC(=O)C=C12` [Exemestane]: the “activity during period 15” value was -15.7. With `C=CCN1C[C@H](C(=O)N(CCCN(C)C)C(=O)NCC)C[C@@H]2c3cccc4[nH]cc(c34)C[C@H]21` [Cabergoline], the “activity during period 15” value is -8.5. On to `COc1cc2c(cc1OC)C1CC(=O)C(CC(C)C)CN1CC2` (configuration not stated) [Tetrabenazine], for which the “activity during period 15” value came out at 3.06.

Regarding `N[C@@H]1C[C@H]1c1ccccc1` [Tranylcypromine hydrochloride], the “activity during period 15” value was -10.3.

As to `CC(O)(CS(=O)(=O)c1ccc(F)cc1)C(=O)Nc1ccc(C#N)c(C(F)(F)F)c1` (configuration not stated) [Bicalutamide], the “activity during period 15” value came out at 5.81. As for `O=c1[nH]c2ccccc2n1C1CCN(CCCC(c2ccc(F)cc2)c2ccc(F)cc2)CC1` [Pimozide], the “activity during period 15” value was -8.89. For `Cc1cccc([C@H](C)c2c[nH]cn2)c1C` [Dexmedetomidine hydrochloride], the “activity during period 15” value is -35.2.
